Inconclusive results are not listed. Calls of active or inactive are those of the source. Unless noted, calls come from the whole dose curve; as a rule, active = well fitted curve in the direction sought with a large enough effect; inconclusive = small, poorly fitted or top-dose-only effect, or another doubt; inactive = no such curve, though single readings can be large; an effect the other way counts as inactive or inconclusive.
Columns and labels:
[1] = Cell Viability - LYMP1-003 - Assay at 40 hr (AID 964); note: series mostly up to about 92 µM; % is set by controls: 0 for no effect and ±100 for the full control effect; nearly all actives have a fitted effect of over 60% in size
Procedure, shortened: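 Acute toxicity is scored as a concentration-dependent loss of intracellular ATP in LYMP1-003 cells (2500/well, complete medium) after 40 hr at 37 C, measured by CellTiter-Glo luminescence; AC50 values derive from standard Hill modelling.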

[2] = Cell Viability - LYMP2-003 (AID 965);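 note: cells exposed to compounds for 24 h before reading; 0% = DMSO only and full effect = 92 µM tetraoctylammonium bromide; nearly all actives have a fitted effect of over 50% in size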
Procedure, shortened: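 Acute cytotoxicity is scored as a concentration-dependent drop in intracellular ATP, measured by luciferase luminescence in human lymphoblastoid cells treated for 24 hours at 37 C. AC50 values derive from Hill-equation modelling.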

[3] = Cell Viability - LYMP2-004 (AID 966);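 note: plate controls were DMSO only for no effect and tetraoctylammonium bromide control for full effect; nearly all actives have a fitted effect of over 65% in size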
Procedure, shortened: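 Viable-cell number estimated from ATP luminescence (CellTiter-Glo) in 2500 human lymphoblastoid cells/well after 24 hr at 37 C with compound. AC50 fitted to the standard Hill equation.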

[4] = Cell Viability - LYMP2-005 (AID 967);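 note: series mostly up to about 92 µM; plate controls were DMSO only for no effect and 92 µM tetraoctylammonium bromide control for full effect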
Procedure, shortened: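 qHTS viability screen in LYMP2-005 cells: 24 h at 37 C with compound, ATP luminescence via CellTiter-Glo, AC50 from Hill curves.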

[5] = Cell Viability - LYMP2-011 (AID 969);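 note: 0% = DMSO only and full inhibition = 92 µM tetraoctylammonium bromide; nearly all actives have a fitted effect of over 60% in size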
Procedure, shortened: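 Cells seeded at 2500 per well rest 5 hr before compound addition, then incubate 24 hr at 37 C. CellTiter-Glo reagent is added for 30 min at room temperature before luminescence detection.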

[6] = Cell Viability - LYMP2-013 (AID 970);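 note: series mostly up to about 92 µM; 0% = DMSO only and full inhibition = tetraoctylammonium bromide control; nearly all actives have a fitted effect of over 55% in size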
Procedure, shortened: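 In complete culture medium, human lymphoblastoid cells were dosed for 24 hr at 37 C, with tetraoctylammonium bromide (6.4pM to 92 uM) as positive control. Viability reflects luciferase-based ATP signal; AC50 derived from concentration-response curves.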

[7] = Cell Viability - LYMP2-015 (AID 971);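 note: 0% = DMSO only and full effect = 92 µM tetraoctylammonium bromide; nearly all actives have a fitted effect of over 55% in size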
Procedure, shortened: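 AC50 values reflect Hill-model fits of ATP-based luminescence (CellTiter-Glo) from a human lymphoblastoid line, 2500 cells/well, treated 24 hr at 37 C.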

[8] = Cell Viability - LYMP2-017 (AID 972); note: series mostly up to about 92 µM; % is set by controls: 0 for no effect and ±100 for the full control effect; nearly all actives have a fitted effect of over 55% in size
Procedure, shortened: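 In this qHTS format, lymphoblastoid cells in complete medium receive test compound for a day at 37 C before ATP content is quantified by luciferase luminescence. Reported AC50 figures come from standard Hill-equation curve fitting.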

[9] = Cell Viability - LYMP2-019 (AID 973);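 note: 0% = DMSO alone and full effect = 92 µM tetraoctylammonium bromide; nearly all actives have a fitted effect of over 55% in size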
Procedure, shortened: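 AC50 values come from Hill-equation modelling of qHTS concentration-response curves, where viability is measured as luciferase-based ATP luminescence in the lymphoblastoid line after 24 hr compound exposure in complete culture medium.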

[10] = Cell Viability - LYMP2-021 (AID 974)
Procedure, shortened: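 In qHTS format, compounds are tested against 2500 lymphoblastoid cells per well for 24 h; viable cell number is inferred from ATP-driven luciferase light, and Hill-equation fitting yields AC50 values.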

[11] = Cell Viability - LYMP2-023 (AID 975)
Procedure, shortened: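 In this qHTS, ATP-based luciferase luminescence (CellTiter-Glo) is quantified in human lymphoblastoid cells after 24 hr compound treatment at 37 C; tetraoctylammonium bromide serves as positive control. Concentration-response curves are Hill-fitted to give AC50.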

[12] = Cell Viability - LYMP2-025 (AID 976);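 note: series mostly up to about 92 µM; plate controls were DMSO only for no effect and tetraoctylammonium bromide control for full effect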
Procedure, shortened: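 Luminescent ATP readout after 24 hr treatment of a human lymphoblastoid line (LYMP2-025, 2500 cells/well, 37 C). Reagent developed 30 min at room temperature; AC50 fitted with the Hill equation.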

[13] = Cell Viability - LYMP2-002 (AID 977);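 note: series mostly up to about 92 µM; compound exposure lasted 24 h at 37 °C; plate controls were DMSO only for no effect and 92 µM tetraoctylammonium bromide for full effect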
Procedure, shortened: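 Human lymphoblastoid cells (2500/well) in complete medium were preincubated 5 hr at 37 C, then exposed to compounds for 24 hr at 37 C. Intracellular ATP was read by CellTiter-Glo luminescence; AC50 came from Hill-equation concentration-response fits.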

[14] = Cell Viability - LYMP2-007 (AID 979);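 note: cells exposed to compound for 24 h before reading; 0% = DMSO only and the negative end = 92 µM tetraoctylammonium bromide; nearly all actives have a fitted effect of over 60% in size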
Procedure, shortened: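 Measured via luciferase-based ATP quantitation: lymphoblastoid cells, 24 hr compound exposure at 37 C, AC50 from Hill fits.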

[15] = Cell Viability - LYMP2-008 (AID 980); note: % is set by controls: 0 for no effect and ±100 for the full control effect; nearly all actives have a fitted effect of over 60% in size
Procedure, shortened: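 Measured: ATP-dependent luminescence, proportional to viable cell number, in human lymphoblastoid cells treated 24 hr with compound in complete culture medium. Values are AC50s from Hill-equation modelling of qHTS titrations.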

[16] = Cell Viability - LYMP2-010 (AID 981)
Procedure, shortened: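 This 24 hr viability screen uses LYMP2-010 lymphoblastoid cells, quantifies ATP via luciferase luminescence, and derives AC50 from Hill fits of qHTS concentration-response data.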

[17] = Cell Viability - LYMP2-014 (AID 983);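 note: series mostly up to about 92 µM; plate controls were DMSO only for no effect and 92 µM tetraoctylammonium bromide for full effect; nearly all actives have a fitted effect of over 50% in size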
Procedure, shortened: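 Quantitative HTS in lymphoblastoid cells: 24 hr compound exposure, then CellTiter-Glo ATP luminescence. Positive control was tetraoctylammonium bromide, 6.4pM to 92 uM.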

[18] = Cell Viability - LYMP2-016 (AID 984)
Procedure, shortened: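 Acute toxicity in a Coriell human lymphoblastoid line is scored as loss of intracellular ATP over 24 h of treatment in complete medium. CellTiter-Glo signal is fitted across concentrations with the Hill equation to give AC50.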

[19] = Cell Viability - LYMP2-018 (AID 985);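 note: plate controls were DMSO only for no effect and tetraoctylammonium bromide at 92 µM for full effect; nearly all actives have a fitted effect of over 50% in size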
Procedure, shortened: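 In this qHTS viability assay, cells are treated for 24 hr and cellular ATP is quantified by luciferase-based luminescence, with tetraoctylammonium bromide as positive control.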

[20] = Cell Viability - LYMP2-020 (AID 986)
Procedure, shortened: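 Cells at 2500 per well receive a 24 hr compound exposure at 37 C. Viability is measured as ATP-dependent luciferase luminescence, with AC50 modeled from qHTS concentration-response curves.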

[21] = Cell Viability - LYMP2-022 (AID 987)
Procedure, shortened: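 In this qHTS cytotoxicity screen, compound titrations were incubated 24 hr at 37 C with human lymphoblastoid cells in complete medium. Luciferase-based ATP luminescence provided the viability signal.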

[22] = Cell Viability - LYMP2-024 (AID 988)
Procedure, shortened: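 Cells at 2500 per well received compound for 24 hr after a 5 hr settling period. Viability was scored by CellTiter-Glo luminescence, with AC50 from Hill fits.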

[23] = Cell Viability - LYMP2-026 (AID 989); note: % is set by controls: 0 for no effect and ±100 for the full control effect; nearly all actives have a fitted effect of over 50% in size
Procedure, shortened: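 Acute toxicity screen in complete culture medium, with 24 hr compound exposure at 37 C. Viability read as cellular ATP via luciferase reaction, with tetraoctylammonium bromide (6.4pM to 92 uM) as positive control.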

[24] = Cell Viability - LYMP1-002 - Assay at 24 hr (AID 993); note: % is set by controls: 0 for no effect and ±100 for the full control effect
Procedure, shortened: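 Viability was judged from intracellular ATP using a luciferase read-out, following a 24-hour compound incubation at 37 C of lymphoblastoid cells seeded at 2500 per well. Concentration-response data were fitted to the Hill equation for AC50.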

[25] = Cell Viability - LYMP1-002 - Assay at 40 hr (AID 994)
Procedure, shortened: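 Concentration-dependent ATP loss after 40 hr treatment at 37 C defined toxicity; AC50 values were obtained by fitting the standard Hill equation.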

[26] = target: Estrogen receptor (Homo sapiens) (UniProt P03372); assay: qHTS assay for small molecule antagonists of estrogen receptor alpha signaling (AID 588513; active = well fitted curve in the direction sought with a large enough effect in the signal ratio, with a control signal flat, not every such curve was filed as active; the % refers to the signal ratio; note: % is set by controls: 0 for no effect and ±100 for the full control effect)
Chain of Estrogen receptor (Homo sapiens) (P03372 whole entry, looked up): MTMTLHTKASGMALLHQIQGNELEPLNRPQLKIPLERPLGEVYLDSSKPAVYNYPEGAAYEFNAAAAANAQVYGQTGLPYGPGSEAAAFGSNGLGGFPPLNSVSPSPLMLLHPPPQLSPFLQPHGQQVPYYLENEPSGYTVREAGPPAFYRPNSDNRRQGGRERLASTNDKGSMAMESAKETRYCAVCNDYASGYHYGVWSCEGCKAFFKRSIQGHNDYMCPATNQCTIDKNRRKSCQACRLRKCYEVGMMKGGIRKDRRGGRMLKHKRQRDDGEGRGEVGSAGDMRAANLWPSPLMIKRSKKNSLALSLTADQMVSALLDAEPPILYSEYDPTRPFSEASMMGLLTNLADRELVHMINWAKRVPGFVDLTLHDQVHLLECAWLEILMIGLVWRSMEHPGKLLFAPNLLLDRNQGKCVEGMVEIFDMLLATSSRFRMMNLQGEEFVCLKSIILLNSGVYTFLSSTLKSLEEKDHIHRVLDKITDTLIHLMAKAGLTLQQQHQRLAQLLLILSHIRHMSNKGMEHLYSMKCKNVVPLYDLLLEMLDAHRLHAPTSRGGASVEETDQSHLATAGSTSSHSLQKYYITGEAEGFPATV
Procedure, shortened: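 Cells were plated at 5000/well and incubated 4 h at 37 C. Compounds were added as 1:2 dilution series, duplicates. 17-beta-estradiol (0.5nM final) was added for 18 h before CCF4 detection.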

[27] = target: Bile acid receptor (Homo sapiens) (UniProt Q96RI1); assay: qHTS assay for small molecule antagonists of farnesoid X receptor signaling (AID 588526; calls by dose curve; note: % is set by controls: 0 for no effect and ±100 for the full control effect)
Chain of Bile acid receptor (Homo sapiens) (Q96RI1 whole entry, looked up): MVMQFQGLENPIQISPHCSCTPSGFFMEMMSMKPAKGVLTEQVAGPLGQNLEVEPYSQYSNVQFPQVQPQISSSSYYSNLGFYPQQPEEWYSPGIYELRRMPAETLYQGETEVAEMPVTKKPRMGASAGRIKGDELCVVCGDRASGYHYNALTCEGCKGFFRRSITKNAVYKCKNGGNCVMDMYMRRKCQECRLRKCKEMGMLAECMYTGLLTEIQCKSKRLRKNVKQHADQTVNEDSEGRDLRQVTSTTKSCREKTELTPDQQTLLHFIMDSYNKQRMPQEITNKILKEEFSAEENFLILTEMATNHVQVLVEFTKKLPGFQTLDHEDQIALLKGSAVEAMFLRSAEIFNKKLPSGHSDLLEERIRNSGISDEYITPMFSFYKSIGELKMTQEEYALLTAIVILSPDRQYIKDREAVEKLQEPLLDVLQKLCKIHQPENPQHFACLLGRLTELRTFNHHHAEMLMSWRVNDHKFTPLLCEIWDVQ
Procedure, shortened: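 Beta-lactamase reporter antagonist mode: HEK293T FXR-UAS-bla cells, titrated compound, CDCA stimulation, 16 h 37 C, CCF4 dye 2 h RT. Data normalized to CDCA 50 uM and DMSO; Hill-fit IC50.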

[28] = qHTS assay for small molecule agonists of retinoid X receptor alpha signaling (AID 588544); details: HEK293T RXRa-UAS-bla, beta-lactamase reporter, 18 h; 530 nm emission
[29] = target: Voltage-gated inwardly rectifying potassium channel KCNH2 (Homo sapiens) (UniProt Q12809); assay: qHTS Assay for Small Molecule Inhibitors of the Human hERG Channel Activity (AID 588834)
Chain of Voltage-gated inwardly rectifying potassium channel KCNH2 (Homo sapiens) (Q12809 whole entry, looked up): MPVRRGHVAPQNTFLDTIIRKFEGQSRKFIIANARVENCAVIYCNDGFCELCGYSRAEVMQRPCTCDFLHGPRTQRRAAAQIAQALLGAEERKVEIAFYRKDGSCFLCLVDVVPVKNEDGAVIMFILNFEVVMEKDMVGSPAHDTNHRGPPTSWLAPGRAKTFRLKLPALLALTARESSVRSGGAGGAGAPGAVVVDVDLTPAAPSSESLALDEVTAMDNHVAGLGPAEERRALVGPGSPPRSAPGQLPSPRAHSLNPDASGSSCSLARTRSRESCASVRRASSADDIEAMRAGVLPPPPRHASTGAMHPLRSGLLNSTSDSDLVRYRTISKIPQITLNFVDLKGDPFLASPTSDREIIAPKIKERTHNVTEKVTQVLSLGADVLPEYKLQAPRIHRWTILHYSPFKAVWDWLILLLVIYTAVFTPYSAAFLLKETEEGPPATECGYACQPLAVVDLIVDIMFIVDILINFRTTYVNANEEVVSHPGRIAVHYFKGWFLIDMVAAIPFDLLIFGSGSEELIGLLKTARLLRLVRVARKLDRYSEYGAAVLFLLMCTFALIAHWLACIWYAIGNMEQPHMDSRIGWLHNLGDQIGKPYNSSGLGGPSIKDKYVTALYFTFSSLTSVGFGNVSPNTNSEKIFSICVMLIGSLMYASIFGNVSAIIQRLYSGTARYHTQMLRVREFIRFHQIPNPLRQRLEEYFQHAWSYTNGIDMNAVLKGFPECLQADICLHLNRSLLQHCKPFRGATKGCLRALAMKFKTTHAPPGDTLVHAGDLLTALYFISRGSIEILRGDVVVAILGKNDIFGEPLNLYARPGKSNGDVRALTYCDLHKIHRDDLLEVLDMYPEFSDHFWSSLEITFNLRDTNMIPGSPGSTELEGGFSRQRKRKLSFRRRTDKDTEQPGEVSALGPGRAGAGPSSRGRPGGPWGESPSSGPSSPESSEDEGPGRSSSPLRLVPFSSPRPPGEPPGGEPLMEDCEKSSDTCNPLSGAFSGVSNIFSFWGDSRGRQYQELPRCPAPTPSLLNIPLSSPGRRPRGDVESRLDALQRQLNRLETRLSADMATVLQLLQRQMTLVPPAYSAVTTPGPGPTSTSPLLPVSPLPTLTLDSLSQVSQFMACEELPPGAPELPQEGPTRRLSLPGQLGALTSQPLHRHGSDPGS
Procedure, shortened: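 Cells were infected with hERG-BacMam virus for 4 hrs at room temperature, grown overnight, then seeded at 2000/well. After dye loading and roughly 10 min compound treatment, thallium influx was triggered and fluorescence recorded.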

[30] = qHTS assay for small molecule disruptors of the mitochondrial membrane potential - 1 hr assay (AID 651754; calls by dose curve; note: % is set by controls: 0 for no effect and ±100 for the full control effect; nearly all actives have a fitted effect of over 35% in size)
Procedure, shortened: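 In this qHTS format, a 1 hr compound treatment of HepG2 cells precedes Mito-MPS staining, and membrane potential is judged from aggregate (red) against monomer (green) fluorescence intensity.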

[31] = target: Peroxisome proliferator-activated receptor alpha (Homo sapiens) (UniProt Q07869); assay: qHTS assay for small molecule agonists of the peroxisome proliferator-activated receptor alpha (PPARalpha) signaling pathway (AID 651778); details: PathHunter PPARalpha complementation, chemiluminescence, 6 h; max response: stronger effect = higher value; note: % of control where 0% means no effect
Chain of Peroxisome proliferator-activated receptor alpha (Homo sapiens) (Q07869 whole entry, looked up): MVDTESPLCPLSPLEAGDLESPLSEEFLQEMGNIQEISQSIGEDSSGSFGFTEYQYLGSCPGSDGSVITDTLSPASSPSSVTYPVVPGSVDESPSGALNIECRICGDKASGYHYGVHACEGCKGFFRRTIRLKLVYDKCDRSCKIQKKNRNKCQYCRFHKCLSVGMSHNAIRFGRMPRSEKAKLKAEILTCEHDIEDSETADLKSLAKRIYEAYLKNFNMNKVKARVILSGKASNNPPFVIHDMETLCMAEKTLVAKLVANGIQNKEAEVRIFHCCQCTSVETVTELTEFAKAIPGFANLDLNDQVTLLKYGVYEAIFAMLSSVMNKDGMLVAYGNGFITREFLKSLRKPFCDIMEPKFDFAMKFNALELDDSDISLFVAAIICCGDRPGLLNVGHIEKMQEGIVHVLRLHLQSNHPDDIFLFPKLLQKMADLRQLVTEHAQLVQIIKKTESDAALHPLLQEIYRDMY
Procedure, shortened: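 Chemiluminescence from complemented enzyme reported PPARalpha activation in cells after 6 hr of compound treatment at 37 C. The detection reagent was incubated for 60 min at room temperature, and compounds were scored as agonists.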

[32] = qHTS assay for small molecule agonists of the antioxidant response element (ARE) signaling pathway measured by Nrf2-dependant transcriptional activity - cell viability counter screen (AID 720653; active = well fitted curve in the direction sought with a large enough effect in the repeat runs; an effect the other way counts as inactive or inconclusive; note: % is set by controls: 0 for no effect and ±100 for the full control effect); details: ARE-bla HepG2 viability, CellTiter-Glo ATP luminescence, 16 h; max response: stronger effect = lower value
Procedure, shortened: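 Cytotoxicity counter screen: intracellular ATP quantified by CellTiter-Glo luminescence in the same ARE-bla HepG2 plates, after 16 h compound exposure and a 2 h beta-lactamase substrate step.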

[33] = qHTS assay for cell viability of HEK293 cells (AID 743288); details: ATP luminescence (CellTiter-Glo), 18 h; max response: stronger effect = lower value
Procedure, shortened: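 Quantitative high-throughput screen: compounds were pinned onto parental HEK293 cells (2,000 per well) after a minimum 5 h settling at 37 C, incubated 18 h at 37 C, and intracellular ATP measured by luciferase luminescence.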

[34] = qHTS assay for cell viability of the p53RE-bla HCT-116 cell line (AID 743292)
Procedure, shortened: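 CellSensor p53RE-bla HCT-116 cells, 4,000/well, preincubated 5 h at 37 C, then exposed to compounds in DMSO for 16 h at 37 C. Viability read as CellTiter-Glo luminescence (intracellular ATP) after 30 min at room temperature.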

[35] = qHTS assay for small molecule activators of the human pregnane X receptor (PXR) signaling pathway (AID 720659; call rule not given here; note: 0% is about no effect)

c1ccc2c(c1)ccc1cc3c(ccc4ccccc43)cc12
-11.8%: max response [28]
inactive: Potency [1] | Potency [2] | Potency [3] | Potency [4] | Potency [5] | Potency [6] | Potency [7] | Potency [8] | Potency [9] | Potency [10] | Potency [11] | Potency [12] | Potency [13] | Potency [14] | Potency [15] | Potency [16] | Potency [17] | Potency [18] | Potency [19] | Potency [20] | Potency [21] | Potency [22] | Potency [23] | Potency [24] | Potency [25] | Potency [26] | Potency [27] | Potency [29] | Potency [30] | max response [31] -1.24% | max response [32] -11.9% | max response [33] -4.73% | Potency [34] | outcome [35]

From PubChem BioAssay (NCATS)
